From PubChem
PfGluPho inh: PfG6PD (Plasmodium falciparum) enzyme inhibition | 0.78% of 350,000 active | AID 504690 | PfGluPho enzyme, NADPH resazurin-diaphorase fluorescence | inhibition, % at 20 µM;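 active = inhibition reaching at least a set limit at 20 µM in the primary screen, cut at about 59% in these data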;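 also: 0% = DMSO wells with substrate and 100% = DMSO wells lacking glucose-6-phosphate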
FAS TE block: FAS thioesterase (human) inhibition. P49327. recombinant FAS-TE, OMFH fluorogenic substrate, fluorescence endpoint. inhibition, % at 15 µM. 0.67% of 360,000 active. AID 602261;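 active = compounds whose normalised, plate-corrected inhibition of enzyme fluorescence in the single-dose primary screen is 50% or more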;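 also: 0% = DMSO with enzyme and 100% = substrate without enzyme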
proKLK7 act: proKLK7 (human) activation, primary screen; purified proKLK7, EDANS-DABCYL substrate fluorescence; 100% is mature enzyme control, 0% vehicle; 0.9% of 370,000 active; activation, % at 7 µM; P49862;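 active = activation above the mean of all tested compounds plus 3 SD, computed per campaign excluding outliers beyond control limits, cut at about 13% in these data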
Neddylation inh: cullin neddylation inhibition; P61081+Q13564; TR-FRET cullin neddylation, biochemical; calls only at 25 µM; 0.58% of 360,000 active; in the data active = inhibition above about 36%
FAS-TE conf: FAS thioesterase (human) inhibition, confirmation; shares compounds with FAS TE block; recombinant FAS-TE, OMFH fluorogenic substrate, fluorescence; inhibition, % at 15 µM; 45% of 2,300 active; AID 624325;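 active = compounds inhibiting the enzyme by at least 50% at 15 µM in any one of the replicates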;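 also: 0% = enzyme with DMSO only and 100% = wells lacking enzyme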
Active calls of the source: *; i = inactive; . = no result given. Rows were chosen to be rich in hits. Some 2.7% of all compounds tested hit in one or more screens of this group.

SMILES	PfGluPho inh	FAS TE block	proKLK7 act	Neddylation inh	FAS-TE conf
O=C(COc1ccc2c3c(c(=O)oc2c1)CCC3)N1CCN(c2ccccc2)CC1	15	50*	0	i	34*
COC(=O)c1ccc(Cn2ccc3ccc(-c4ccc5ccn(Cc6ccc(OC)cc6)c5c4)cc32)cc1	.	.	-1	.	.
CC(NC(=O)C12CC3CC(CC(C3)C1)C2)C(=O)N/N=C/C1=C(N2CCOCC2)C(=C\c2ccccc2)/CC1 (stereo not given)	22	71*	0	i	9
Cc1ccc(-c2nnc(Nc3ccc4c(c3)OCO4)c3ccccc23)cc1S(=O)(=O)NC(C)C	18	51*	1	i	15
CN(CCc1ccccc1)C(=O)c1ccc(NC(=O)Cc2cccc(NC(=O)C3CCN(S(=O)(=O)c4cccc([N+](=O)[O-])c4)CC3)c2)cc1	-14	55*	1	i	9
COC(=O)[C@@]12CCCCN1[C@H](c1ccc(-c3ccc(Cl)c(Cl)c3)c(OC)c1)[C@H]1C(=O)N(C)C(=O)[C@H]12	16	60*	0	i	17
COc1ccc(C2CC23N=C(c2ccccc2)OC3=O)cc1 (stereo not given)	5	85*	0	i	96*
CCN1C(=O)[C@H]2[C@@H](c3ccc(C)cc3)N3C(=O)N(c4cccc(Br)c4)C(=O)[C@@]3(Cc3ccccc3)[C@H]2C1=O	2	67*	0	i	25
CCN1CCCCC(NC(=O)c2ccc(C)cc2)C1=O (stereo not given)	.	.	0	.	.
Cn1c(=O)c([N+](=O)[O-])c(N2CCN(Cc3ccc4c(c3)OCO4)CC2)c2ccccc21	16	86*	0	i	54*
COc1cc(CCc2ccccc2)c(C(=O)O)c(O)c1C/C=C(/C)CCC=C(C)C	-20	87*	0	i	59*
O=C(CN1C(=O)c2cccc([N+](=O)[O-])c2C1=O)N1CCc2ccccc2C1	8	59*	1	i	65*
O=C(Nc1cccc(S(=O)(=O)N2CCCCC2)c1)c1ccc(S(=O)(=O)C(F)F)cc1	16	59*	0	i	39
COCCN1CCN(c2c(C)c(C)nc3cc(-c4cccc(OC)c4)nn23)CC1	2	-3	-1	i	.
O=S1(=O)c2ccc(N3CC[C@H](O)C3)cc2O[C@H]2CCN1C2	.	.	-1	.	.
C#CCCN([C@H](C(=O)OC)C(C)CC)S(=O)(=O)c1ccccc1Br (stereo not given in full)	.	.	1	.	.
Cc1cc(C)c2c(n1)sc1c(N3CCN(C)CC3)ncnc12	43	-7	0	i	.
C[C@H](CO)N1C[C@H](C)[C@@H](CN(C)Cc2ccc(Cl)c(Cl)c2)Oc2c(NS(=O)(=O)c3ccc(F)cc3)cccc2C1=O	5	54*	0	i	58*
Cc1ccc(CSc2nnc(-c3n[nH]c4c3CCC4)n2N)cc1	.	.	0	.	.
Cc1ccc2nc(NC(=S)NC(=O)c3cccs3)sc2c1	-1	15	0	i	.
Cc1cccn2c(=O)c(/C=C(\C#N)S(=O)(=O)c3ccccc3)c(N3CCCCC3)nc12	33	54*	0	i	5
COc1ccc(C(C(=O)NC2CCCC2)N(C(=O)c2snc(-c3ccc(F)cc3)c2N)c2ccc(F)cc2)cc1 (stereo not given)	-21	8	0	i	.
COC(=O)[C@H]1C[C@@]2(N3CCCCC3)c3ccccc3N[C@H]2N1S(=O)(=O)c1ccc(C)cc1	.	.	0	.	.
C=CCNC(=O)CN(C(=O)Cc1ccc(Cl)nc1)c1cccc(Br)c1	.	.	0	.	.
CCOC(=O)CC[C@@]1(C(=O)OCC)C[C@@H](CC(=O)NCCCN2CCCC2=O)C(=O)N2CCCC=C21	.	.	0	.	.
SMILES	PfGluPho inh	FAS TE block	proKLK7 act	Neddylation inh	FAS-TE conf
COc1ccccc1NS(=O)(=O)c1cc(NC(=O)/C=C/c2cccs2)ccc1N1CCOCC1	-3	82*	0	i	22
Cc1ccc(S(=O)(=O)Nc2cccc(-c3ccc(N4CCCCCC4)nn3)c2)cc1	-21	59*	-2	i	52*
CC(NC(=O)COC(=O)c1cc([N+](=O)[O-])ccc1N1CCOCC1)c1ccc(F)cc1 (stereo not given)	18	82*	0	i	84*
COc1cc(OC)c2ccc(=O)oc2c1C(CC(=O)N1CCN(c2ccccc2)CC1)c1ccc2c(c1)OCO2 (stereo not given)	3	51*	-1	i	25
CCNC(=O)COC(=O)C1C(C(=O)OCC)=C(C)NC(C)=C1C(=O)OCC	-2	-8	1	i	.
COc1ccc(C2NC(c3ccc(OC)cc3)C(c3ccccc3)C(=O)C2c2ccccc2)cc1 (stereo not given)	17	62*	-1	i	32
CCOC(=O)c1ccccc1NC(=O)C1CC(=O)N(C(C)(C)C)C1 (stereo not given)	-3	-5	0	i	.
CN1CCN(c2ccc(CNC(=O)C3(C)Cc4c(-c5ccccc5)ccnc4O3)cc2)CC1 (stereo not given)	.	-10	0	i	.
CCOc1ccc(C(=O)COC(=O)Cn2[nH]c(=O)c3ccccc3c2=O)cc1	18	0	0	i	.
COc1ccc(/C=C2\CC3(OC(=O)c4ccco4)CCCN2C3)cc1 (stereo not given)	.	.	-1	.	.
CC1(C)CC(=O)C2=C(C1)N(CCN1CCOCC1)C1=C(C(=O)CC(C)(C)C1)C2c1ccc(Cl)c([N+](=O)[O-])c1	10	24	2	i	.
Cc1nn(C(=O)c2ccco2)c(C)c1Sc1ccc(Cl)cc1	-4	0	0	i	.
CCc1nc2c(OCc3ccc(Cl)cc3Cl)cccn2c1N(C=O)Cc1ccc(OC)cc1	.	78*	0	i	62*
O=C(CC1C[C@H](C(=O)N2CCOCC2)[C@@]2(CCC3CCCC3)c3[nH]c4ccccc4c3CCN2C1=O)NCCCn1ccnc1 (stereo not given in full)	-3	69*	0	i	64*
Nc1[nH]c(C(=O)c2ccccc2)c(-c2ccc(Br)cc2)c1C(=O)c1ccccc1	.	.	-1	.	.
COc1cccc(Nc2nc(-c3cccs3)nc3ccccc23)c1	24	51*	1	.	34
COc1ccc(Cc2nc3c4c(ncn3n2)Oc2ccc3ccccc3c2C4c2ccc(OC)c(OC)c2)cc1 (stereo not given)	3	59*	0	i	19
Cc1nc2scc(-c3ccccc3)c2c(=O)o1	-2	51*	0	i	73*
NS(=O)(=O)c1ccc(NCc2c(F)cccc2Cl)cc1	16	1	0	i	.
CC(C)(C)SCCNC(=O)c1ccc(Cl)c([N+](=O)[O-])c1	-14	53*	1	i	68*
O=C(CCNc1ccc(Br)cc1)c1cccc([N+](=O)[O-])c1	-4	64*	0	i	53*
COc1ccc(Cn2c(C(F)(F)F)ccc(C(N)=O)c2=O)cc1	-7	3	2	i	.
CC(C)C[C@@H]1COc2cc(Br)ccc2S(=O)(=O)N1Cc1cn(CCC2OCCO2)nn1	.	.	0	.	.
